Assay results from ChEMBL document CHEMBL1961873, “Compounds: GSK PKIS; Assays: Nanosyn kinase panel” (2012).

Tests used:
[1] = biological target: Serine/threonine-protein kinase MRCK alpha (Homo sapiens) (UniProt Q5VT25); details: at 0.1 µM
[2] = biological target: Serine/threonine-protein kinase MRCK alpha (Homo sapiens) (UniProt Q5VT25); details: at 1 µM
[3] = biological target: Serine/threonine-protein kinase MRCK beta (Homo sapiens) (UniProt Q9Y5S2); details: at 0.1 µM
[4] = biological target: Serine/threonine-protein kinase MRCK beta (Homo sapiens) (UniProt Q9Y5S2); details: at 1 µM
[5] = biological target: Ribosomal protein S6 kinase alpha-5 (Homo sapiens) (UniProt O75582); details: at 0.1 µM
[6] = biological target: Ribosomal protein S6 kinase alpha-5 (Homo sapiens) (UniProt O75582); details: at 1 µM
[7] = biological target: Ribosomal protein S6 kinase alpha-4 (Homo sapiens) (UniProt O75676); details: at 0.1 µM
[8] = biological target: Ribosomal protein S6 kinase alpha-4 (Homo sapiens) (UniProt O75676); details: at 1 µM
[9] = biological target: Ribosomal protein S6 kinase beta-1 (Homo sapiens) (UniProt P23443); details: at 0.1 µM
[10] = biological target: Ribosomal protein S6 kinase beta-1 (Homo sapiens) (UniProt P23443); details: at 1 µM

Chain of Ribosomal protein S6 kinase beta-1 (Homo sapiens) (P23443 whole entry, looked up): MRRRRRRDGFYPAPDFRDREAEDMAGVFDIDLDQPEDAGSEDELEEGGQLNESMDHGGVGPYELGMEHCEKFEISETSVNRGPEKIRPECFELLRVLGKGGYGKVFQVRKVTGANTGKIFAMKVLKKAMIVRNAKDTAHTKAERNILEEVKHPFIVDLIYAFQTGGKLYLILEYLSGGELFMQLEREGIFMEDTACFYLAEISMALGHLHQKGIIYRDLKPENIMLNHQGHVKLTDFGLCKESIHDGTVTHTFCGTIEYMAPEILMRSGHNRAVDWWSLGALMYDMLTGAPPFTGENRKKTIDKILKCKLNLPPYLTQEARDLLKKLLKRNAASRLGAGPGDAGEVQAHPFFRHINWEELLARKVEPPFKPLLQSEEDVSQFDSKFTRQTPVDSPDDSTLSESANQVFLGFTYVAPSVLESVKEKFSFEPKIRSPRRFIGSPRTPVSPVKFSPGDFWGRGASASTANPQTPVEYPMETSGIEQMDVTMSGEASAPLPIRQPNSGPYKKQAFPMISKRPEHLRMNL
Chain of Ribosomal protein S6 kinase alpha-4 (Homo sapiens) (O75676 whole entry, looked up): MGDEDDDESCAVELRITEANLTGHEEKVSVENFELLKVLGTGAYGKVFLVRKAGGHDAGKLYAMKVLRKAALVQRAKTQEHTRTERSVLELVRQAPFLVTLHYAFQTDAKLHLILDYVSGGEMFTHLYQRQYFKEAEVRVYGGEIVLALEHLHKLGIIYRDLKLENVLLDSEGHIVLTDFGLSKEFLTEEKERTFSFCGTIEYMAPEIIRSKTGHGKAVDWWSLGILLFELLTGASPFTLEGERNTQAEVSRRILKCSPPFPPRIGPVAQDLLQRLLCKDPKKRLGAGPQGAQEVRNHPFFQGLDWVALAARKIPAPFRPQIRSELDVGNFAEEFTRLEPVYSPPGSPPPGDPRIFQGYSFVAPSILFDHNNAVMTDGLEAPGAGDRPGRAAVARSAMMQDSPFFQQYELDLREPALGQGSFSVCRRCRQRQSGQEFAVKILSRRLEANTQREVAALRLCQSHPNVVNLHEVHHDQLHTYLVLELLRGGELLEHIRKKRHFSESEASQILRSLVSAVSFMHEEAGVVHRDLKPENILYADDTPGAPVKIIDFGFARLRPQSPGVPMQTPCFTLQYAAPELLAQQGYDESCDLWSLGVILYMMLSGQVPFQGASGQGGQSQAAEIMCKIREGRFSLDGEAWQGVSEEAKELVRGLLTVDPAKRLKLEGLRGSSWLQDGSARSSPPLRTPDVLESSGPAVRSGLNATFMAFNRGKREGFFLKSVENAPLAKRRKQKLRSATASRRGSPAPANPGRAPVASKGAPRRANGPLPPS
Chain of Serine/threonine-protein kinase MRCK alpha (Homo sapiens) (Q5VT25 whole entry): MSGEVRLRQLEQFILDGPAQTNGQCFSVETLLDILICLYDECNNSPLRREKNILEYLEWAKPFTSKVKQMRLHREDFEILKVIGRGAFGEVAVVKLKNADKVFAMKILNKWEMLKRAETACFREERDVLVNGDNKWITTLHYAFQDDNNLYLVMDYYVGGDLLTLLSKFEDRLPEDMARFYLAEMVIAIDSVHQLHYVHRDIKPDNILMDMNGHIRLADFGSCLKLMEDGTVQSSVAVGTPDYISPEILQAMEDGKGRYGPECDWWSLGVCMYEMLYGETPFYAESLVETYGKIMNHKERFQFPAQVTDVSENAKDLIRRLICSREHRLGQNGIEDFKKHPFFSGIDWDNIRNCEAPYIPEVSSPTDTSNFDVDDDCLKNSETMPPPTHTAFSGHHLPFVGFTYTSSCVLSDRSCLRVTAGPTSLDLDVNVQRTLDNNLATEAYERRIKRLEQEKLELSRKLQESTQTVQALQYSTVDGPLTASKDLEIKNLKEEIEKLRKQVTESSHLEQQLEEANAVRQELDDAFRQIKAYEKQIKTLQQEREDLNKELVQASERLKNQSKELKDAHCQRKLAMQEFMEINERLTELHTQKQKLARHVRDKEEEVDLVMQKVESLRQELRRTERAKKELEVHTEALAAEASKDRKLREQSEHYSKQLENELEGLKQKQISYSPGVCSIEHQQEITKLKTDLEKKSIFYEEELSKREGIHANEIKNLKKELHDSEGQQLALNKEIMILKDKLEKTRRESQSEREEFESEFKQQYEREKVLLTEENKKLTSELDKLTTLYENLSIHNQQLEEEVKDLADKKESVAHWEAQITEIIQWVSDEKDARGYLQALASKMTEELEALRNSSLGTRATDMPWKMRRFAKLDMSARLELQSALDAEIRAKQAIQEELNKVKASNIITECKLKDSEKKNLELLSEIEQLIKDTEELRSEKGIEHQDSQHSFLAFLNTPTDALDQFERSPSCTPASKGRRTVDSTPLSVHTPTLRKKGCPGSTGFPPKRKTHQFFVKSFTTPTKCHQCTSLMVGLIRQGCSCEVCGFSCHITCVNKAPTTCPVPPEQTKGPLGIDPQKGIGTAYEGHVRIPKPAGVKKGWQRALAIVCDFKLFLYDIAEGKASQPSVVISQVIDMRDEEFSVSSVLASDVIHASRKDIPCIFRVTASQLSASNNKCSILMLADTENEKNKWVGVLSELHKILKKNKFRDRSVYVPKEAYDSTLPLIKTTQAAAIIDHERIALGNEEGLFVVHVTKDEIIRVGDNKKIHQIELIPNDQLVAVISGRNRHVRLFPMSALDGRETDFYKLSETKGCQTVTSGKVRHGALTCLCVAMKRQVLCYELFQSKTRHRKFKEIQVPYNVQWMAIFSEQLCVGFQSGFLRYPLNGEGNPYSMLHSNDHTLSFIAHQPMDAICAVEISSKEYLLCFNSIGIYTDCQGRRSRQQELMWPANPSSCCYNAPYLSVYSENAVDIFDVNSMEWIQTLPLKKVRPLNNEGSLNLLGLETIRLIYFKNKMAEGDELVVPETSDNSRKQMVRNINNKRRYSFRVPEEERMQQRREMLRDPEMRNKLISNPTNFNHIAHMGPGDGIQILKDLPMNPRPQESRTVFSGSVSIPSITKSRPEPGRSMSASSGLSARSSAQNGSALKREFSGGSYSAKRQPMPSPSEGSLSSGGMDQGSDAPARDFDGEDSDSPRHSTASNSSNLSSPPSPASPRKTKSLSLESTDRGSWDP
Chain of Ribosomal protein S6 kinase alpha-5 (Homo sapiens) (O75582 whole entry, looked up): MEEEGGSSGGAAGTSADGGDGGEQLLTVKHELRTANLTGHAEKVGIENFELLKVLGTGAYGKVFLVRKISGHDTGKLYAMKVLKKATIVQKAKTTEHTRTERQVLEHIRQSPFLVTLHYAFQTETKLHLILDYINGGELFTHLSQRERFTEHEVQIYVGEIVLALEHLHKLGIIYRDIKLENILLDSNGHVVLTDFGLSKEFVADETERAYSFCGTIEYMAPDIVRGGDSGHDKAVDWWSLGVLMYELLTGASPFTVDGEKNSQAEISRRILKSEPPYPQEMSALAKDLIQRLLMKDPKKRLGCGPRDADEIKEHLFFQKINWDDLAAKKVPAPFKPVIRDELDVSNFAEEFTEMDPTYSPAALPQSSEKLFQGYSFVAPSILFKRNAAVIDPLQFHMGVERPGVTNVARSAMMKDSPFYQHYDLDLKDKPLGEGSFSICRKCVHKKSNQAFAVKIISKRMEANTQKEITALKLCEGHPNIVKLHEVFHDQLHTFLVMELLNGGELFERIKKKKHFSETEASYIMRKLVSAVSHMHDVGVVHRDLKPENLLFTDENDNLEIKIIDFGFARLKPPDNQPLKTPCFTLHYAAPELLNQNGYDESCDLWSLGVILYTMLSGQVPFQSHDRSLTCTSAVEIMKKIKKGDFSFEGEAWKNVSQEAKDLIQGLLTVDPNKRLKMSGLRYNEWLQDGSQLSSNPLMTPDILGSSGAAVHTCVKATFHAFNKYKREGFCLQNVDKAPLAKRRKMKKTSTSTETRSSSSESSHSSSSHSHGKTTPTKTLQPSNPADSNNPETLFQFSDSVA

SMILES	inhibition [1]	inhibition [2]	inhibition [3]	inhibition [4]	inhibition [5]	inhibition [6]	inhibition [7]	inhibition [8]	inhibition [9]	inhibition [10]
Cc1ccc(NC(=O)CC2CC2)cc1-c1ccc(C(=O)NCC2CC2)cc1	-0.72%	2.73%	-0.56%	0.45%	8.94%	8.13%	2.17%	2.4%	1.73%	2.46%
ON=C1CCc2cc(-c3nc(C4CCNCC4)[nH]c3-c3ccncc3)ccc21	1.01%	1.89%	-0.75%	1.17%	-0.09%	-0.44%	-0.82%	1.3%	0.43%	-1.14%
COC(=O)Nc1nc2cc(Oc3ccc(NC(=O)Nc4cccc(Br)c4)cc3)ccc2[nH]1	0.43%	0.85%	1.24%	-0.22%	2.67%	1.7%	2.29%	2.39%	2%	3.21%
Cc1ccc2c(c1)/C(=N/Nc1ccc(S(N)(=O)=O)cc1)C(=O)N2	0.22%	1.3%	-0.79%	1.36%	0.95%	1.23%	-1.41%	2.32%	0.52%	2.59%
COc1ccc2ncnc(Nc3ccc(OCc4ccccc4)cc3)c2c1	0.54%	2.68%	0.54%	0.8%	1.25%	0.63%	-3.48%	1.47%	1.08%	0.96%
NC(=O)c1sc(-n2cnc3ccccc32)cc1OCc1ccccc1Br	1.73%	4.94%	-1.16%	0.28%	8.61%	10%	2.12%	4.72%	1.52%	4.06%
c1ccc(Nc2ncc(-c3ccccc3)o2)cc1	1.05%	2.6%	-0.11%	0.28%	3.68%	3.58%	2.52%	3.34%	3.16%	5%
O=C(Nc1ccc(Oc2ccc3[nH]c(NC(=O)c4ccco4)nc3c2)cc1)Nc1cc(C(F)(F)F)ccc1F	-0.11%	-0.59%	1.48%	2.67%	-0.96%	1.79%	1.72%	5.67%	14.2%	58.4%
Cc1cc(O)cc(C)c1/C=C/c1cncc(C(=O)N(C)C)c1	0.02%	0.32%	0.83%	1.36%	2%	4.09%	1.39%	2.46%	0.39%	3.03%
Cc1cc(Cl)cc2c1NC(=O)C2=NNc1ccc(S(N)(=O)=O)cc1	0.98%	2.69%	0.17%	-0.38%	3.06%	2.08%	2.85%	3.47%	0.25%	2.34%
Nc1nccc(-c2c(-c3ccc(F)cc3)nn3cc(C(F)(F)F)ccc23)n1	-3.46%	-4.53%	-0.89%	-2.82%	-0.99%	-2.88%	1.24%	-1.94%	-0.77%	-3%
N#Cc1c(NC(=O)c2ccccc2F)sc2c1CCCC2	1.07%	-1.26%	0.23%	-0.14%	-2.83%	-2.33%	-1.11%	-0.35%	-0.91%	-0.98%
C[C@@H](Oc1cc(-n2cnc3ccc(OC[C@@H](O)CO)cc32)sc1C(N)=O)c1ccccc1Cl	-0.35%	4.31%	1.02%	3.59%	-1.23%	-0.54%	0.35%	1.7%	0.75%	1.5%
O=C1Nc2ccccc2/C1=C/Nc1ccc2[nH]c(=O)[nH]c2c1	-0.3%	1.93%	-0.63%	-1.04%	3.99%	5.92%	3.86%	16.6%	2.55%	11.1%
N#Cc1cccc(Nc2nccc(-c3cnn4ncccc34)n2)c1	0%	2.93%	-1.54%	1.01%	3.66%	8.54%	2.1%	8.46%	0.58%	3.59%
CS(=O)(=O)CCNCc1nc(-c2ccc3ncnc(Nc4ccc(OCc5cccc(C(F)(F)F)c5)cc4)c3c2)cs1	4.26%	2.95%	-0.6%	0.82%	0.64%	1.57%	1.54%	2.66%	1.22%	1.83%
NS(=O)(=O)c1ccc(-c2cc3ccncc3cc2OCc2ccccc2)cc1	-0.66%	-1.1%	-1.66%	-2.27%	1.89%	0.96%	1.86%	2.64%	1.3%	2.04%
